Screens: PubChem BioAssay, National Center for Advancing Translational Sciences (NCATS)
CHX counter: affects cycloheximide protein synthesis inhibition readout, counter-screen; AID 2314; max response, %; actives 12% (n = 300,000); cell reporter, cycloheximide protein synthesis inhibition counterscreen; in the data active means max response mostly above about 13%, no sharp cut-off; inactive means mostly below about 14%; further: read at 38.3 µM for the half of the compounds with a filed dose; 0% is about no effect
Shiga toxin inh: Shiga toxin inhibition | Vero cells, Shiga toxin protein synthesis inhibition reporter | inhibition, % at 38.7 µM | actives 9.2% (n = 290,000) | AID 2315; in the data active means inhibition mostly above about 28%, no sharp cut-off; inactive means mostly below about 43%; further: 0% is about no effect
FMDV antiviral: antivirals against foot and mouth disease virus. FMDV antiviral cell-based qHTS. AID 1159524. Potency, µM (doses to about 57.9 µM), for inactives: at the highest dose activity change, negative = inhibition, actives largely listed as inhibitors. actives 1.2% (n = 410,000); calls by dose curve; tested in HEK293T cells; further: read-out not given here; potency means the concentration at half of the fitted maximal effect; on the % scale 0 is the no-effect control and ±100 the full control effect; nearly all actives have a fitted effect of over 45% in size
Sm TGR inh: blocks Schistosoma mansoni thioredoxin glutathione reductase. purified TGR, DTNB reduction, TNB absorbance 405 nm. Potency, µM (doses to about 114 µM), inactives show at the top dose activity change, negative = inhibition, actives largely listed as inhibitors. Q962Y6. actives 3% (n = 360,000); active means well fitted inhibition curve with a large enough effect; inconclusive means small, poorly fitted or top-dose-only effect; inactive means no such curve, though single readings can be large or run the other way; further: potency means the concentration at half of the fitted maximal effect; on the % scale 0 is the no-effect control and ±100 the full control effect; nearly all actives have a fitted effect of over 60% in size
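First, TGR (20 nM dispensed) and NADPH were mixed with compound. Second, a 15 min room-temperature incubation followed. Third, further NADPH and then DTNB were added to start the reaction. Finally, TNB absorbance was monitored kinetically.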
An asterisk follows results filed as active; ? = inconclusive; nt = no result given; + = active, no number. Compounds with a hit are over-represented: about 12% of the library has one in this group of screens.

SMILES	CHX counter	Shiga toxin inh	FMDV antiviral	Sm TGR inh
COCCn1c(CN2CCN(c3ccc(F)cc3)CC2)nc2c1c(=O)n(C)c(=O)n2C	-3	-3	nt	-1%
Cc1cc(OCC(=O)N2CCC(c3nc4ccccc4s3)CC2)ccc1Cl	nt	nt	?	2%
COc1ccccc1C(=O)NNC(=O)c1cccc(C)c1	23*	nt	36%	2%
COCCN=C1Sc2nc3cc(C)c(C)cc3cc2CN1Cc1cccs1	11	6	-3%	-21%
O=C(c1cc2ccccc2oc1=O)N(Cc1cccc(Cl)c1)C1CCS(=O)(=O)C1 (stereo not given)	nt	nt	10%	-1%
Cc1cccc(/C=N/Nc2ccc3ccccc3n2)c1	1	-3	6.3µM*	0%
Cc1ccc(NC2CC(=O)N(CCc3ccccc3)C2=O)cc1 (stereo not given)	18*	25	20%	-1%
O=c1[nH]n(-c2ccc(Cl)cc2)c(=O)c(Cl)c1Cl	11	-8	-18%	7.1µM*
CCCCC(=O)Nc1nc2ccc3nc(C)sc3c2s1	9	16	30%	-8%
CCOC(=O)c1ccc(NC(=O)CC2C(=O)N(c3ccc(F)cc3)C(=O)N2Cc2ccc3c(c2)OCO3)cc1 (stereo not given)	nt	nt	-26%	-3%
CC(=O)Oc1ccc(N2C(=O)C3C4C=CC(O4)C3C2=O)cc1 (stereo not given)	0	27	nt	7.1µM*
CCC(C)(C)C1CCc2[nH]nc(C(=O)NC3CCCC3)c2C1 (stereo not given)	nt	nt	0%	-4%
CCOC(=O)c1c(C)oc2nc(C)nc(NCCc3ccc(OCC)cc3)c12	nt	nt	?	5%
COc1ccc(C(=O)c2nccc3ccccc23)cc1	37*	48	-23%	-3%
COc1cc(/C=C/CN2CCN(CCC(C)C)C(CCO)C2)ccc1O (stereo not given)	3	1	-7%	13µM*
COc1ccc(-n2cc(-c3ccc(C)cc3)[n+]3c2SCC3)cc1	-8	-9	11µM*	-6%
O=c1c(N2CCN(c3ccccc3)CC2)csc2ccc(Cl)cc12	nt	nt	18%	-10%
Cc1ccc(-c2nnc(N3CCC(C)CC3)c3ccccc23)cc1	10	16	?	4%
CCOC(=O)c1sc2ncnc(N3CCN(CC)CC3)c2c1C	-5	17	2%	-7%
O=C1NC(N2CCOCC2)=N/C1=C/c1ccc2c(c1)OCO2	17*	16	9%	-1%
O=C(Nc1cccc2ccccc12)/C(=C/c1ccc([N+](=O)[O-])cc1)NC(=O)c1ccccc1	1	-3	27%	3%
COc1ccc2c(c1OC)C(=O)N(c1cccc(NC(C)=O)c1)C2	23*	28	22%	-2%
CC(C)Cc1cc(-c2ccco2)c(C#N)c(N)n1	9	-5	14%	35µM*
Cc1ccc(C(=O)Nc2cccc(NC(=O)c3cccs3)c2)c(C)c1	4	21	10%	3%
Cc1cc(C(=O)Nc2cccc(C)c2C)n(-c2ccccc2)n1	24*	51*	31%	0%
SMILES	CHX counter	Shiga toxin inh	FMDV antiviral	Sm TGR inh
N#Cc1ccccc1CSc1ccc(-c2nc3ccccc3[nH]2)cn1	47*	79*	nt	1%
CCCN(C(=O)CCc1nc(-c2ccc(C)cc2)no1)c1ccc(OCC)cc1	nt	nt	-18%	10%
CCC(C)C(=O)Nc1nc(C)c(-c2csc(Nc3ccccc3OC)n2)s1 (stereo not given)	-4	-14	-7%	-30%
Cc1ccc(-c2cn3c(n2)sc2cc(C(=O)NCc4cccs4)ccc23)cc1	nt	nt	13%	-9%
O=S1(=O)c2ccccc2N(Cc2ccccc2Cl)c2ccccc21	nt	nt	?	1%
COc1ccc(N(C(C)C(=O)N2CCCC2)S(C)(=O)=O)cc1 (stereo not given)	1	nt	-11%	5%
c1ccc(CSc2ncnc3c2cnn3-c2ccccc2)cc1	1	-6	7%	6%
NNC(=O)c1cc(Br)cs1	26	33*	-3%	1%
COc1cc(/C=C/c2nc(C#N)c(NC3CCCCC3)o2)cc(OC)c1OC	nt	nt	-1%	-18%
Fc1ccc(-c2cc(-c3nc(-c4cccc(Cl)c4)no3)[nH]n2)cc1	nt	nt	2%	5%
COc1ccc(C(=O)NNC(=O)c2ccccc2[N+](=O)[O-])cc1	32*	37*	25%	3%
CCOC(=O)c1ccc(NC(=O)CCc2c(C)n(CC)c3cc(-c4ccccc4OC)nn3c2=O)cc1	nt	nt	-1%	6%
N#CCCN1CCCc2cc(N=Nc3ccc(C(F)(F)F)cc3)ccc21	43*	61*	19%	6%
CCOc1ccc(C(=O)Nc2nnc(NC(=S)Nc3ccccc3)s2)cc1	26*	70*	8%	-5%
CCOc1nc(NCc2ccco2)nc(Nc2ccc(OC)cc2)n1	27*	28	8%	-4%
Cc1ccc(Sc2ncnc3onc(C)c23)c(C)c1	-1	13	-28%	0%
CCOC(=O)C1CCN(CCC(=O)Nc2ccccc2OC)CC1	nt	nt	1%	-6%
CCN(CC(=O)Nc1c(C(=O)OC)[nH]c2ccc(C)cc12)c1ccc2c(c1)OCO2	-2	-14	-25%	50µM*
COc1cccc(N/N=C/c2cccc(Br)c2O)c1	30*	88*	23%	35µM*
N/C(=N\OC(=O)c1ccccc1Cl)c1ccccn1	2	-11	-89%	1%
CCOC(=O)c1ccc2nc(C)c(CCC(C)=O)c(Cl)c2c1	39*	93*	45%	2%
CN(c1nnc(NC(=O)Nc2ccccc2C(F)(F)F)s1)C1CCCCC1	nt	nt	16%	-2%
COc1ccc(C(=O)Sc2ccc(Cl)cc2)cc1OC	8	12	-9%	0%
CCCN1C(=O)/C(=C2\SC(N3CCCCC3)=NC2=O)c2ccccc21	46*	68*	18%	5%
Cc1cc2sc(NC(=O)c3ccco3)nc2cc1Cl	71*	79*	8%	0%
SMILES	CHX counter	Shiga toxin inh	FMDV antiviral	Sm TGR inh
Cc1cc(C)c(NC(=O)C(=O)NCC(c2cccnc2)N2CCN(c3ccccc3F)CC2)c(C)c1 (stereo not given)	nt	nt	?	-2%
CC(C)C[C@H](NC(=O)[C@H](CCCCN)NC(=O)[C@H](CCCNC(=N)N)NC(=O)[C@H](C)NC(=O)[C@H](CO)NC(=O)[C@H](CCCCN)NC(=O)[C@H](CCCNC(=N)N)NC(=O)[C@H](C)NC(=O)CNC(=O)[C@@H](NC(=O)[C@H](Cc1ccccc1)NC(=O)CNC(=O)CNC(=O)[C@@H](N)Cc1ccccc1)[C@@H](C)O)C(=O)N[C@@H](C)C(=O)N[C@@H](CC(N)=O)C(=O)N[C@@H](CCC(N)=O)C(=O)O	-1	16	nt	nt
O=C(C1=C[C@@H](c2ccc(Br)cc2)C[C@@H](OCc2ccc(CO)cc2)O1)N1CCN(Cc2ccc3c(c2)OCO3)CC1	-2	-19	?	-30%
Cc1ccc(CNC(=O)COC(=O)Cc2ccc(-c3ccccc3)cc2)cc1	-1	14	-11%	-1%
CCOc1ccc(NC(=O)N2CCN(C(=O)c3nsc4ccccc34)CC2)cc1	nt	nt	-28%	6%
CCCOc1ccc(F)cc1-c1cc(C(=O)Nc2ccc(C)c(NS(C)(=O)=O)c2)[nH]n1	nt	nt	35µM*	nt
COc1cc(/C=N/NC(=O)CC2(C)OCCCO2)ccc1OCc1ccccc1	23*	9	7%	2%
Nn1c(SCc2ccccc2)nnc1-c1ccccn1	30*	38*	3%	-14%
CCCCC(=O)OCc1nc2ccccc2s1	28*	76	65%	-7%
CCOC(=O)c1ccc(OCc2nc(-c3cccs3)no2)cc1	16*	33	nt	-4%
CCOC(=O)Cc1cc(=O)n2[nH]c(-c3ccccc3)cc2n1	-2	-3	nt	2%
O=C(COc1ccc2ccccc2c1)NC1CC(=O)N(c2ccccc2)C1 (stereo not given)	nt	nt	-13%	4%
COCCCNc1nc2c(c(=O)n(C)c(=O)n2C)n1Cc1ccccc1	nt	nt	?	-1%
